Bioassay records: PubChem BioAssay, National Center for Advancing Translational Sciences (NCATS)
ELG1 repair inh – ELG1-dependent DNA repair inhibition | HEK293T ELG1-luciferase reporter, luminescence, 16 h; DNA damage induced by 5-fluorouridine | Potency, µM (top dose mostly 46.1 µM), for the others: top-dose activity change, negative = inhibition, most hits filed as inhibitors | hit rate 2.3% among 330,000; note: % is set by controls: 0 for no effect and ±100 for the full control effect; nearly all actives have a fitted effect of over 55% in size
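Quantitative HTS, concentration-response format. 2,000 cells/well co-treated with 5-fluorouridine and compound, 16 hr in 5% CO2 at 37 °C; ONE-Glo luminescence read after 30 min.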
SMN2 splice up – SMN2 splice variant enhancement; AID 1458; HEK293 SMN2-luciferase splicing reporter, luminescence, 30-36 h; hit rate 2.8% among 210,000; Potency, µM (series often up to 46.1 µM), for inactives: top-dose activity change, positive = activation, usual class: activators; note: % of control where 0% means no effect; nearly all actives have a fitted effect of over 55% in size
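HEK293 cells carry an SMN2 minigene-luciferase reporter in which exon 7 inclusion puts luciferase in frame. Cells were seeded at 2000 cells/well, attached for 10-12 hours, then exposed to compounds for 30-36 hours at 37C before ONE-Glo luminescence.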
NPC1 prom act – NPC1 promoter activation. Huh7 NPC1 promoter luciferase reporter, 24 h. Potency, µM (titrated, usually from 9.22 µM), for inactives: at the top dose activation, most hits filed as activators. hit rate 2.4% among 320,000; note: % of control where 0% means no effect; nearly all actives have a fitted effect of over 60% in size
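Luciferase expression driven by the NPC1 promoter was measured in stably transfected Huh7 cells after a 24 h compound incubation, using a luciferase reagent and a luminescence read.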
ELG1 genotoxic – genotoxicity induction in ELG1-luciferase HEK293T cells | HEK293T ELG1-luciferase reporter, luminescence, 16 h | Potency, µM (titrated, usually from 46 µM), inactives show at the top dose activity change, positive = activation, actives largely listed as activators | hit rate 1.3% among 330,000; note: % of control where 0% means no effect; nearly all actives have a fitted effect of over 60% in size
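Screening used a luciferase reporter fused to human ELG1 in HEK293T cells. Luminescence was read on a CCD plate imager after 16 hr exposure and 30 min ONE-Glo incubation.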
Rab9 prom act – Rab9 promoter activation | Huh7 Rab9 promoter-luciferase reporter, luminescence, 24 h | Potency, µM (doses to about 9.22 µM), for the others: at the top dose activation, negative = inhibition, most hits filed as activators | hit rate 2.8% among 320,000 | AID 485297; note: % of control where 0% means no effect; nearly all actives have a fitted effect of over 60% in size
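Rab9 promoter-driven luciferase in stably transfected Huh7 cells; 1500 cells/well rested 2 h, exposed to compound in DMSO for 24 h at 37 °C, 5% CO2. Luminescence read 10 min after adding luciferase reagent at ambient temperature.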
FLuc modulator – inhibits or activates purified firefly luciferase, miR-21 counter-screen; purified FLuc, Km substrates, luminescence inhibition; Potency, µM (series often up to 57.5 µM), inactives show top-dose activity change, negative = inhibition, hits mostly inhibitors; P08659; hit rate 6.9% among 360,000;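 note: plate controls were vehicle for no effect and reference inhibitor for full effect; nearly all actives have a fitted effect of over 55% in size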
Target sequence (P08659 whole entry, looked up): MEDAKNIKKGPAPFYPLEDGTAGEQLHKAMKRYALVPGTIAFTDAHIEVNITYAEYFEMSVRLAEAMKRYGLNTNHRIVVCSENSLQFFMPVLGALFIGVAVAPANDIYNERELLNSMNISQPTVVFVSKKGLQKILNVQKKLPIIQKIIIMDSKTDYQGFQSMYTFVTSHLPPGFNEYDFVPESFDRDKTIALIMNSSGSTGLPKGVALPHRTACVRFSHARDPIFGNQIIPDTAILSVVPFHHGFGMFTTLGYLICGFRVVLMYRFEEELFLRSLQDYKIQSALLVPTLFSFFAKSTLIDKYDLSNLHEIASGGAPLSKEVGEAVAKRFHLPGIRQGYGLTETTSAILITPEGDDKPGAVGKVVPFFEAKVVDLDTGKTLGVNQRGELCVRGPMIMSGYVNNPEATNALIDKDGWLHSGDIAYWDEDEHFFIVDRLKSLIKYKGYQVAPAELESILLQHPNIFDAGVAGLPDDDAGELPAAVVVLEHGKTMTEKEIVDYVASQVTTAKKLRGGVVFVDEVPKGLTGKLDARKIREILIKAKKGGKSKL
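Purified P. pyralis luciferase (10nM final) with 10uM D-luciferin and 10uM ATP (Km levels) in 50mM Tris acetate pH 7.5, 10mM Mg acetate, 0.01% Tween-20, 0.05% BSA; qHTS 6-point titration, ~60 µM downward; luminescence read.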
* = called active by the depositor; ? = inconclusive; · = no result given. Shown are actives, neighbours in structure and some others; about 9.2% of the full set was active somewhere. Calls come from the whole dose curve; as a rule, active = well fitted curve in the direction sought with a large enough effect; inconclusive = small, poorly fitted or top-dose-only effect, or another doubt; inactive = no such curve, though single readings can be large; an effect the other way counts as inactive or inconclusive. Potency is the fitted concentration of half-maximal effect.

SMILES	ELG1 repair inh	SMN2 splice up	NPC1 prom act	ELG1 genotoxic	Rab9 prom act	FLuc modulator
O=C(O)COc1cccc(NC(=O)c2ccccc2)c1	10%	20%	2%	-1%	-1%	?
COC(=O)c1ccccc1NC(=O)c1ccc(-c2ccc(Br)cc2)o1	?	28%	10%	1.8µM*	0.79µM*	-7%
O=C1NN(c2ccccc2)C(=O)/C1=C\c1ccccc1	-13%	·	-1%	8%	-2%	17µM*
Cc1ccc(Cl)cc1N1CCN(C(=O)c2cnc(N3CCOCC3)c3ccccc23)CC1	·	·	·	·	·	-10%
CC(C)c1ccc(NC(=O)c2ccc(NS(C)(=O)=O)cc2)cc1	-12%	-6%	1%	0%	2%	6.7µM*
COC(=O)c1cc(-c2ccc3c(c2)OCO3)nc2ccccc12	-19%	-23%	-10%	-6%	1%	17µM*
CN(C(=O)c1cccc(Nc2ccc(-c3ccc4c(c3)OCCO4)nn2)c1)C1CCCCC1	?	-59%	?	-21%	?	0.95µM*
CC1(C)Cc2c(sc(NC(=O)c3ccco3)c2C#N)CO1	?	?	1.6µM*	?	3.2µM*	1.9µM*
O=C(CN1C(=O)NC2(CCSC2)C1=O)NCc1ccccc1 (stereo not given)	-5%	3%	-3%	3%	-7%	1%
CC(C)(C)c1ccc(C(=O)NCc2nnc(SCC(=O)NCc3ccco3)o2)cc1	8%	·	3%	7%	2%	19µM*
COc1cccc(/C=N/NC(=S)Nc2cccc(S(=O)(=O)N(C)C)c2)c1	-4%	·	8%	-8%	-1%	?
CC(=O)CC1=NC(C)(C)Cc2ccccc21	20%	9%	1%	-2%	-4%	3%
Cc1cc(C)n2nc(C(=O)Nc3ccc4c(c3)OCO4)nc2n1	?	?	19%	?	29%	24µM*
O=[N+]([O-])c1ccc(Cl)c(S(=O)(=O)NC2=NCCC2)c1	?	·	-1%	1%	1%	-1%
COc1cc(CCN2C(=O)c3cccc4cccc(c34)C2=O)c(S(=O)(=O)N2CCCCCC2)cc1OC	?	-4%	3%	-11%	-4%	?
COC(=O)CCn1nnc(-c2ccc(C(C)C)cc2)n1	?	-22%	-19%	-5%	-28%	12µM*
CCN(CC(=O)Nc1c(F)cccc1F)C(=O)CNC(=O)c1ccc(C)s1	?	·	?	26%	?	15µM*
COC(=O)C(=Cc1ccccc1[N+](=O)[O-])C(=O)OC	23µM*	·	-19%	-12%	-7%	-2%
CCOC(=O)/C(C#N)=C/c1cc(C)n(-c2ccccc2)c1C	?	-73%	3.2µM*	0.65µM*	0.56µM*	0.54µM*
COc1ccc(Cn2c(C)ccc2C)cc1	-17%	6%	0%	9%	-2%	0%
COc1cccc(OCc2nc3ccccc3n2Cc2ccccc2C)c1	·	-27%	·	·	·	?
Cc1[nH]c2ccccc2c1/C=N/NC(=O)c1ccc(N)cc1	23%	·	-5%	7%	1%	12µM*
COc1ccc(CNC(=O)c2ccc(C(C)(C)C)cc2)cc1	?	·	3.2µM*	?	2.8µM*	3µM*
C(=C\c1ccccc1)/C=N/Nc1nc2ccccc2[nH]1	?	·	3.2µM*	18µM*	4.5µM*	3.8µM*
O=C(Nc1ccccc1O)c1ccc(Cl)cc1	?	-13%	3.2µM*	?	?	27µM*
SMILES	ELG1 repair inh	SMN2 splice up	NPC1 prom act	ELG1 genotoxic	Rab9 prom act	FLuc modulator
CC1CCCC(C)N1C(=O)COC(=O)c1ccco1 (stereo not given)	?	·	·	2%	·	·
Cc1ccc(-c2cc(-c3nnc(SCC(=O)NC(C)C(C)C)n3N)c3ccccc3n2)cc1 (stereo not given)	-9%	-3%	0%	0%	0%	8.5µM*
CCn1c(SCC(=O)Nc2ccc3c(c2)OCCO3)nnc1C1CC1	16%	·	-3%	1%	-3%	15µM*
Cc1cc2nc(SCC(=O)Nc3ccccc3C(=O)O)[nH]c2cc1C	?	30%	0%	?	-4%	11µM*
Cc1nc(-c2ccc(F)cc2)sc1CCNC(=O)c1ccccc1C(F)(F)F	·	·	·	·	·	-9%
O=C(O)c1cccc(NC(=O)c2cc3cc(Br)cc(Br)c3oc2=O)c1	·	-4%	·	·	·	12µM*
C/C(=N\NC(=O)c1ccc(Br)cc1)c1cccnc1	?	·	26%	?	?	13µM*
O=C(/C=C/c1cccc([N+](=O)[O-])c1)N1CCOCC1	19%	4%	5%	2%	-5%	0%
COc1ccc2c(c1)C(=O)[C@@H](OC(=O)NS(=O)(=O)c1ccc(C)cc1)[C@H](c1ccc(OC)c(Br)c1)O2	·	7%	·	·	·	·
CC1=CC2C(=O)c3cccc(O)c3C(=O)C2C(O)=C1 (stereo not given)	·	-4%	·	·	·	·
CCOC(=O)c1cc(-c2ccc(F)cc2)n(CCC(=O)Nc2nc3ccc(OC)cc3s2)c1C	·	·	·	·	·	-2%
CN1CCN(S(=O)(=O)c2ccc(N(C)Cc3ccc(OC(F)F)cc3)c([N+](=O)[O-])c2)CC1	2%	·	-5%	0%	0%	1%
CC(C)(C)c1ccc(C(=O)Nc2cccc(-n3cnnn3)c2)cc1	?	·	?	-7%	?	0.6µM*
CCc1nnc(NC(=O)CSc2nc(-c3ccc(F)cc3)cc(-c3ccccc3)c2C#N)s1	2%	·	-2%	5%	-1%	?
CC(=O)Nc1cc(C)c2nc(NC(C)=O)sc2c1	?	·	24%	?	26%	?
CCOc1ccc2ncc(S(=O)(=O)c3ccccc3)c(N3CCC4(CC3)OCCO4)c2c1	?	19%	-3%	-3%	-3%	-5%
COC(=O)c1ccccc1NC(=S)N(Cc1ccc2c(c1)OCO2)Cc1cc2cc(OC)ccc2[nH]c1=O	10µM*	-23%	-5%	-7%	-2%	2%
Cc1ccccc1-c1nn(-c2ccc(F)cc2F)cc1CNCC(C)O (stereo not given)	-2%	·	-7%	-1%	-10%	-2%
CC(=O)N1CCCc2cc(S(=O)(=O)N3CCCC(C(=O)Nc4cc(Cl)ccc4C)C3)ccc21 (stereo not given)	·	·	·	·	·	6%
O=C(Nc1cnc2ccccc2c1)c1ccco1	?	14µM*	1.4µM*	?	0.63µM*	7.6µM*
O=C(OCc1c(-c2ccccc2)ncc2ccccc12)c1ccc(Cl)cc1Cl	-8%	·	5%	-4%	-8%	-5%
O=C(N/N=C/C(Cl)=C/c1ccccc1)c1ccncc1	7%	9%	-2%	4%	11%	17µM*
